Source: PubChem (The Scripps Research Institute Molecular Screening Center)
PRMT1 inh – PRMT1 (human) inhibition, primary screen; inhibition, % at 2.79 µM; AID 652257; recombinant PRMT1, activity-based probe fluorescence polarization; Q99873; 370,000 compounds, 1.3% hits;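 active means inhibition above about 21% made by adding two undisclosed values, limit read from the data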
rCAG RNA binder – r(CAG) repeat RNA binding; inhibition, % at 3 µM; AID 651821; TO-PRO-1 dye displacement fluorescence; 370,000 compounds, 1.3% hits;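 active means inhibition above the plate cutoff, the mean of all test compounds on that plate plus 3 SD, cut at about 35% in these data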;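 further: 0% = DMSO alone and 100% = 100 µM mitoxantrone as full dye displacement; higher means more dye released from RNA so lower well fluorescence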
TLR9-MyD88 inh – TLR9-MyD88 interaction inhibition. Q9NR96+Q99836. CHO BLA complementation TLR9-MyD88, CCF4 FRET ratio. inhibition, % at 4.98 µM. 340,000 compounds, 0.21% hits;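 active means inhibition above the mean over all tested compounds plus 3 SD, cut at about 21% in these data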;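 further: 0% = DMSO only wells and 100% = clavulanate BLA inhibitor control wells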
TLR4 MyD88 comp – TLR4-MyD88 interaction inhibition in cells. O00206+Q99836. HeLa CL3-4 TLR4/MyD88 BLA complementation, FRET ratio. inhibition, % at 8.4 µM. 200,000 compounds, 0.18% hits; in the data active means inhibition above about 25%;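 further: 0% = vehicle and 100% = reference inhibitor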
NOD2-RIPK2 inh – NOD2-RIPK2 protein interaction inhibition | inhibition, % at 4.98 µM | O43353 | CHO BLA complementation NOD2-RIPK2, CCF4 ratio | 360,000 compounds, 0.38% hits | AID 624267; in the data active means inhibition above about 21%;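 further: 0% = vehicle only and 100% = reference blocker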
ABHD5-PLIN5 inh – ABHD5-PLIN5 protein interaction inhibition | inhibition, % at 4 µM | Q00G26+Q8WTS1 | AID 602281 | Split G. princeps luciferase complementation, luminescence, 4 h | 360,000 compounds, 0.78% hits;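 active means inhibition above the mean inhibition across every tested compound plus 3 SD, cut at about 22% in these data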;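 further: 0% = DMSO only wells and the 100% control is not disclosed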
rCAG bind conf – r(CAG) RNA repeat binding, confirmation; shares compounds with rCAG RNA binder; inhibition, % at 3 µM; 4,300 compounds, 70% hits; TO-PRO-1 dye displacement fluorescence; AID 652065;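 active means inhibition above a per-plate cutoff, the mean inhibition of sample wells plus 3 SD, cut at about 35% in these data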;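 further: loss of TO-PRO-1 fluorescence as compound displaces dye from 1x1 AA loop RNA; 0% = DMSO only wells and 100% = 100 µM mitoxantrone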
dCAG dye counter – counter-screen for rCAG RNA binders: DNA CAG dye complex inhibitors. shares compounds with rCAG RNA binder. d(CAG) DNA oligo TO-PRO-1 dye displacement, fluorescence. inhibition, % at 3 µM. 4,300 compounds, 94% hits. AID 652068;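 active means inhibition above its plate's cutoff, the mean test-well inhibition plus 3 SD, cut at about 4.8% in these data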;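 further: 0% = DNA dye mix with DMSO and 100% = 100 µM mitoxantrone; hits displace the dye from DNA and so lower well fluorescence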
DNA CAG DR – disrupts DNA CAG TO-PRO-1 complex in dose response; shares compounds with rCAG RNA binder; DNA CAG/GTC duplex TO-PRO-1 dye displacement fluorescence; IC50, µM; 250 compounds, 20% hits; AID 686960; in the data active means IC50 below about 10 µM
* = called active by the depositor; i = inactive; · = no result given. Hits are enriched below; roughly 3.3% of the tested compounds scored in any of these assays.

SMILES	PRMT1 inh	rCAG RNA binder	TLR9-MyD88 inh	TLR4 MyD88 comp	NOD2-RIPK2 inh	ABHD5-PLIN5 inh	rCAG bind conf	dCAG dye counter	others
CCOC(=O)c1c(NC(=O)c2ccccc2Cl)sc2c1CCc1ccccc1-2	2	7	7	8	-4	-9	·	·
O=C(/C=C/[C@H]1O[C@@H](n2ccc(=O)[nH]c2=O)[C@H](O)[C@@H]1O)NCCN1CCOCC1	1	1	·	·	3	3	·	·
CC(C)Cc1nnc(NC(=O)C2CCCN(C(=O)c3ccc(Cl)cc3)C2)s1 (stereo not given)	-4	2	3	·	-12	0	·	·
COc1ccc(-n2c(SCC(=O)Nc3nccs3)nnc2-c2ccc(Cl)cc2)cc1	-3	2	-6	·	-13	-2	·	·
COc1ccc(C(=O)COC(=O)c2sc(C)nc2C)cc1F	0	9	-5	·	-3	3	·	·
Cc1ccc2c(c1)c(Sc1ccccc1)c(CC(=O)O)n2C	2	35*	-2	5	-9	-5	26	5.2*
Cc1ccc2ccc(C)[n+](CCCS(=O)(=O)[O-])c2c1	-2	-2	-6	4	-5	0	·	·
CC(C)c1ccc(NC(=O)Nc2nc(C(N)C3CCCCC3)cs2)cc1 (stereo not given)	-1	35*	·	·	-2	-11	21	5.5*
O=C(c1cccc(Br)c1)N1CCC(Oc2cccnc2)CC1	-1	-2	·	·	·	·	·	·
COc1ccc(S(=O)(=O)Nc2ccc3c(c2)OCO3)cc1	1	-2	-9	-2	1	3	·	·
Cc1cc(/C=C2\C(=N)N3N=C(c4ccco4)SC3=NC2=O)c(C)n1Cc1ccccc1	0	59*	6	·	0	0	69*	30*	DNA CAG DR=i
COc1cccc2sc(Nc3nnc(-c4ccccc4Cl)o3)nc12	-9	46*	-9	13	5	5	44*	14*
COC(=O)[C@]1(C#N)CC(=O)N(C(C)C)[C@@H]1c1ccccc1	-8	-1	·	·	·	·	·	·
COc1ccc(/C=C/C(=O)C(C(N)=O)=C2SCCS2)cc1	-1	2	8	-13	0	0	·	·
CCOC(=O)CSc1nc(N)c(C#N)c(-c2ccc(OCC)cc2)c1C#N	2	3	-1	0	-7	-3	·	·
O=[N+]([O-])c1ccc2nc(NS(=O)(=O)c3ccccc3[N+](=O)[O-])sc2c1	-3	41*	2	·	-15	2	39*	12*
Cc1ccc(S(=O)(=O)Nc2ncccn2)cc1	-2	1	0	·	-10	-3	·	·
O=C1CC(N2CCOCC2)C(=O)N1c1ccc(Cl)cc1 (stereo not given)	3	2	4	·	-8	4	·	·
O=C(c1ccc2nc(-c3ccco3)c(-c3ccco3)nc2c1)N1CCN(c2ncccn2)CC1	35*	35*	6	-5	0	15	49*	22*
Cc1cc(NC(=O)OC(C)(C)C)c(-n2nnnc2C(C(=O)c2ccccc2)N2CCOCC2)cc1C (stereo not given)	-2	3	·	·	10	-6	·	·
Cc1ccc(-c2cc(C(=O)Nc3ccc(S(=O)(=O)Nc4ncccn4)cc3)[nH]n2)c(O)c1C	-5	61*	6	·	-5	7	53*	19*
NNC(=O)c1cccc(S(=O)(=O)Nc2cccc(C(F)(F)F)c2)c1	-1	6	-4	·	-3	-4	·	·
Cc1ccc(S(=O)(=O)Nc2ccc(O)c3ccccc23)c(C)c1	13	22	-4	·	-6	-6	·	·
CCOc1cc(/C=C(/C#N)c2nc3ccccc3[nH]2)ccc1OCc1ccc(C(=O)O)o1	2	49*	-6	-2	-1	-4	39*	8.6*
N#CC(C#N)=NNc1ccc(S(=O)(=O)N2CCCCC2)cc1	3	46*	-6	14	3	18	41*	15*
